ATXN viability: Viability Counterscreen for Primary qHTS for Inhibitors of ATXN expression; S2 cells (HEK-293 line with an ATXN2-luciferase reporter) viability, CellTiter-Fluor protease fluorescence, 24 h; Potency, µM (top dose mostly 56.7 µM), usual class: cytotoxic; 0.49% of 400,000 active; note: potency is the fitted concentration of half-maximal effect; nearly all actives have a fitted effect of over 40% in size
IL-1B inflam inh: qHTS for Inhibitors of Inflammasome Signaling: IL-1-beta AlphaLISA Primary Screen | THP-1 LPS/ATP IL-1B secretion, AlphaLISA, 16 h; hits give low values | activity change, % at 57.5 µM | 4.7% of 360,000 active | AID 743279, 2014; in the data active = activity change below about -50%; inconclusive = mostly about -30% to -49%; note: % is set by controls: 0 for no effect and ±100 for the full control effect
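THP-1 cells pretreated 1 hr with compounds (up to 57.5 uM final), then stimulated with LPS (250 ng/mL final) plus ATP (1.25 mM final); secreted IL-1B measured by AlphaLISA after 16 hr, decreased signal indicating inhibition.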
ATXN2 expr inh: Primary qHTS for Inhibitors of ATXN expression; 0.72% of 360,000 active; Potency, µM (top dose mostly 57 µM), for the others: top-dose activity change, negative = inhibition, most hits filed as inhibitors; HEK-293 ATXN2-luciferase reporter, luminescence, 24 h; AID 1745845, 2022; note: potency is the fitted concentration of half-maximal effect; % is set by controls: 0 for no effect and ±100 for the full control effect; nearly all actives have a fitted effect of over 55% in size
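ATXN2-luciferase reporter cells (luciferase flanked by upstream and downstream ATXN2 gene portions) were treated 24 h at 37 °C with compounds at up to 57 uM. SteadyGlo luminescence gave expression; GF-AFC fluorescence gave viability.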
DRD3 agonist: qHTS of D3 Dopamine Receptor Agonist: qHTS; max activation, %; D(3) dopamine receptor (Homo sapiens), P35462; 0.58% of 410,000 active; D3R DiscoveRx beta-arrestin cells, luminescence, 90 min; AID 652048, 2013; in the data active = max activation above about 30%; note: 0% is about no effect
Target sequence (P35462 whole entry, looked up): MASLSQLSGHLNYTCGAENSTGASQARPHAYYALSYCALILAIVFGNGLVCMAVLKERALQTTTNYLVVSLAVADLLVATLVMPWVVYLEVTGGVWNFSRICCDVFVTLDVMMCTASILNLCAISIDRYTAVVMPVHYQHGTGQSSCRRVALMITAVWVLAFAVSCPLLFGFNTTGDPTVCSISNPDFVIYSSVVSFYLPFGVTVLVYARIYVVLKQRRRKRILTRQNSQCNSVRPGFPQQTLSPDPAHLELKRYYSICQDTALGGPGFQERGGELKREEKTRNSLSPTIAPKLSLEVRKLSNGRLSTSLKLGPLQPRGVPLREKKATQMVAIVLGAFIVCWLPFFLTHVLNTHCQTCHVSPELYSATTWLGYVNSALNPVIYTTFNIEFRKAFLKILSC
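Agonist mode: compounds and dopamine controls were applied to plated cells for 90 min at 37 degrees C after an overnight attachment at 1500 cells/well. Luminescent read-out followed 30 - 60 minutes at room temperature with DiscoveRx detection reagent.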
DRD3 antagonist: qHTS of D3 Dopamine Receptor Antagonist: qHTS | 2.5% of 360,000 active | AID 652054, 2013 | D3R cells, DiscoveRx beta-arrestin luminescence, antagonist mode; hits give low values | max response, negative = inhibition, % | D(3) dopamine receptor (Homo sapiens), P35462; in the data active = max response below about -50%; inconclusive = no clear call, values can overlap the other calls; note: % is set by controls: 0 for no effect and ±100 for the full control effect
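Cells plated overnight at 1500 cells/well, then exposed to library compounds with dopamine controls for 90 minutes at 37 degrees C. DiscoveRx reagent added for 30–60 minutes at room temperature; luminescence read, quantitative HTS format.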
a7 integrin act: qHTS for Activators of Integrin-Mediated Alleviation for Muscular Dystrophy; alpha7betagal myoblasts, beta-gal FDG fluorescence, 48 h; Potency, µM (titrated, usually from 38.3 µM), for inactives: at the highest dose activation, actives largely listed as activators; 0.064% of 350,000 active; AID 624291, 2012;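 note: potency is the fitted concentration of half-maximal effect; 100% = response of the positive control SU9516; nearly all actives have a fitted effect of over 60% in size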
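Alpha7betagal+/- myoblasts (passage 13) were plated 16-24 hr, then exposed to compounds (1:260 dilution of DMSO stock) for 48 hours at 37C. After MPER lysis, β-galactosidase reporter activity was read as FDG fluorescence (ex 480/em 540) after 30 minutes.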
* hit, by the source's call; i = inactive; ? = inconclusive; . = not tested or not shown; [ ] = remark or other dose. Compounds with a hit are over-represented: about 7% of the library has one in this group of screens. Unless noted, calls come from the whole dose curve; as a rule, active = well fitted curve in the direction sought with a large enough effect; inconclusive = small, poorly fitted or top-dose-only effect, or another doubt; inactive = no such curve, though single readings can be large; an effect the other way counts as inactive or inconclusive.

SMILES | ATXN viability | IL-1B inflam inh | ATXN2 expr inh | DRD3 agonist | DRD3 antagonist | a7 integrin act
O=[N+]([O-])c1cc(NCCO)c(N2CCCCCC2)c2nonc12 | ? | 10 | -6% | 25 | 8 | 9%
COC(=O)[C@@H]1CCCN1C(=O)c1cnn(-c2nccc(-c3cc(C)sc3C)n2)c1C1CC1 | i | . | . | . | . | .
Cc1c(C(=O)Oc2cccc3cccnc23)cccc1[N+](=O)[O-] | i | -66* | -26% | -9 | ? | 21%
COc1ccc(C2=CC(c3ccccc3F)n3ncc(C(=O)Nc4ccc(C)cc4)c3N2)cc1 (stereo not drawn) | i | . | 3% | -9 | . | .
O=C(C(=O)c1cc(Br)ccc1O)c1cc(Br)ccc1O | ? | -84* | ? | 12 | -13 | -67%
CCC(C)NC(=O)C1CCN(S(=O)(=O)c2ccc3c(c2)CC(C)N3C(C)=O)CC1 (stereo not drawn) | i | 132 | -10% | -4 | -12 | 8%
O=C(c1ccco1)N1CCN(C(=O)c2ccc(-c3ccccc3Cl)o2)CC1 | i | -55* | 4% | 1 | -25 | -4%
Oc1ccc(/C=N/Nc2ccc(C(F)(F)F)cn2)cc1 | i | -95* | 24%[11.3 µM] | 5 | 32 | -10%
C=C(C)C(=O)OCC(O)COc1ccc(C(C)(C)c2ccc(OCC(O)COC(=O)C(=C)C)cc2)cc1 (stereo not drawn) | ? | -64* | ? | 71* | 66 | .
CN1CCN(c2oc(COc3ccc(-c4ccccc4)cc3)nc2C#N)CC1 | i | -19 | -18% | -32 | -4 | -12%
Cc1ccccc1NC(=O)/C(C#N)=C/c1ccccc1C(F)(F)F | i | -72* | -6% | -5 | 11 | 13%
CCOc1ccc(-c2nnc(NC(=O)C3CCCC3)o2)cc1 | i | -1 | 10% | -6 | -105* | -30%
O=C(NCc1ccccn1)C1(C(F)(F)F)C/C(=C\CCO)CCCO1 (stereo not drawn) | i | 14 | 4% | 4 | 13 | 17%
Cc1ccc(S(=O)(=O)N2C3CCCCC3O[C@H]2CC(=O)OCc2ccccc2)cc1 (stereo partly drawn) | . | 12 | . | 3 | 16 | .
O=C(COc1ccc(Cl)cc1Cl)NNC(=S)Nc1ccc(F)cc1 | i | -3 | -1% | -25 | 23 | 0%
CC1CCCCN1S(=O)(=O)c1cnc(Cl)c(Br)c1 (stereo not drawn) | i | -94* | -20% | -9 | -27 | -22%
CCCc1c(-c2ccc(F)cc2F)ncn1Cc1ccccc1OC | ? | 0 | 0% | -11 | 0 | .
O=C(O)c1cccc(Nc2c([N+](=O)[O-])c(=O)oc3ccccc23)c1 | i | 1 | 23% | -8 | -7 | -7%
CC1=C(C#N)C(c2ccccc2)C2=C(N1)c1ccccc1C2=O (stereo not drawn) | i | -18 | -25% | -10 | -18 | -17%
COc1ccc2sc(N(CCCN(C)C)C(=O)c3ccc(C(=O)c4ccccc4)cc3)nc2c1 | i | -88* | -28% | -17 | ? | -19%
Cc1ccc(-n2nc3c(N4CCC(C(=O)NCc5ccccc5C)CC4)nnc(C)c3c2C)cc1 | ? | -92* | ? | -12 | -8 | -65%
CCCCNCCOCCOc1ccc(C)cc1[N+](=O)[O-] | i | -20 | -6% | -5 | -53* | -37%
COC(=O)[C@H]1C[C@H](OC(=O)Nc2cccs2)[C@@]2(O)CN(S(=O)(=O)c3ccc(C)cc3)CC2[C@H]1C(=O)OC (stereo partly drawn) | ? | -56* | -13% | 4 | 10 | -25%
Nc1cc(-c2ccccc2)ccc1O | ? | 14 | 4% | 10 | -20 | -37%
COc1ccc(-c2cc(C(F)(F)F)nc(SCCC(=O)Nc3ccccc3F)n2)cc1 | i | . | 15% | -3 | . | .
CCOc1ccc(-c2nnc3ccc(SCC(=O)N4CCN(c5ccccc5)CC4)nn23)cc1 | ? | 21 | . | -2 | 30 | -55%
CCN(Cc1ccccc1)C(=O)Cn1cc(S(=O)(=O)NC)c(S(=O)(=O)NC)c1 | i | 4 | . | 0 | -52* | -7%
